The source of these data is ChEMBL document CHEMBL3988442, “University of Dundee, Small-Polar-MMV Screening Library” (2021).

The campaign covered roughly 48,000 compounds. About 13,000 (27%) showed an effect of 50% or more. Some of the results follow.

In this experiment the test system is Wolbachia pipientis. Briefly: Anti-Wolbachia Cell-Based Screen. The class given is functional. Also on record: scale not given: in the data most compounds retested in dose-response had high values. Conditions: 5 µM.
For `Cc1cc(CN(C)C(=O)Nc2cnc3c(c2)c(C)nn3C)no1`, the “Percent Effect” value is listed as 2.843%.
For `CC(=O)N1CCc2nc3sc(C(N)=O)c(N)c3c(C(F)(F)F)c2C1`, the “Percent Effect” value stood at 0.4865%.
As for `Cc1occc1C(=O)N1CCCn2cnc(CN3CCCC3=O)c2C1`, the “Percent Effect” value stood at 99.06%.
To `Cc1ccccc1N1CCCN(c2ccncn2)CC1` belongs -18.24%; to `CCc1cnc(NCCS(=O)(=O)N(C)C)nc1`, -13.3%; to `CNC(=O)CCCNCc1c(C(C)C)nn(C)c1N(C)C`, -0.6366%.
To `CCOCC1COCCC12CCN(C(=O)CS(C)(=O)=O)CC2` (stereo not given) belongs -11.35%; to `Cc1cccc(CSc2ncc(Br)c(C(=O)O)n2)c1`, 160.3%.
Turning to `COc1ccc(Cl)cc1NCC(=O)NCCNc1cnccn1`, the “Percent Effect” value is reported as 7.849%.
The figure for `COc1ccnc(CN2CCC(O)(c3ccc(C)cn3)CC2)c1OC` is -7.822%.
The figure for `Cc1ncc(CN(C)Cn2nc(-c3ccccc3)oc2=O)s1` is 56.71%.
The figure for `Cn1ccc(-c2cc(C(=O)N3CCC(C(N)=O)CC3)c3ccccn23)n1` is 110.4%.
Take `CCc1ncc(C(=O)N2CCN(c3nc(C)cc(OC)n3)CC2)s1`: the “Percent Effect” value is given as -13.57%.
For the compound `O=c1[nH]c2c(-c3ccccn3)nsc2c(=O)n1C1CCCCC1`, the “Percent Effect” value turned out to be 110.2%.
To `CNc1cc(C(=O)NCCC2=CSC3=NCCCN23)ccn1` belongs 99.62%; to `CN(C)C[C@H]1OC[C@@H]2CCN(C(=O)NCc3cccc(F)c3)C[C@@H]21`, 12.45%.
To `Cc1nc2ccc(-n3ncnc3[C@@H]3CCCN3S(C)(=O)=O)cc2s1` belongs -0.8415%; to `O=C(Cc1ccn[nH]1)Nc1cncc(Br)c1O`, -6.696%.
The figure for `CCCS(=O)(=O)NCCn1ccc(-c2cccs2)n1` is 29.12%; for `Cc1cc(C(=O)N2CC[C@H]3[C@H]2CCN3S(C)(=O)=O)c(C)o1` it is 109.3%.
Regarding `Cc1ccc(-c2nc(C(=O)N(C)CC(=O)N(C)C)cs2)c(C)c1`, the “Percent Effect” value is -25.77%.
To `CCCc1noc(CN2CCN(c3nccs3)CC2)n1` belongs 101%.
To `CN1CCCCC[C@@H]2[C@@H]1[C@H](c1ccccc1)CN2C(=O)c1ccccn1` belongs 114.6%; to `Cc1cccc(OCCNC(=O)Cn2ccc(C)cc2=O)c1`, 104.8%.
The figure for `CN(C)S(=O)(=O)NCC(O)c1cc2ccccc2s1` (stereo not given) is -1.975%; for `Cc1cc(C(=O)N2CCCC(N3CCCCCC3)C2)nn1C(C)(C)C` (stereo not given) it is -14.1%; for `CC(C)(C)C(=O)NCCC(=O)NS(=O)(=O)c1cccc(C#N)c1` it is -5.738%.
On to `Cn1c(CNc2c(F)cccc2-n2cccn2)cc(=O)n(C)c1=O`, for which the “Percent Effect” value is recorded as -1.066%.
Consider `COCCC1(CO)CCCN(C(=O)c2ccc(C(C)C)[nH]c2=O)C1` (stereo not given), for which the “Percent Effect” value is listed as 9.971%.
The figure for `OCc1ccc(-c2c(-c3ccccc3)ncn2CCN2CCOCC2)o1` is 6.374%.
With `CC(C)c1nc(C(=O)N2CCCC(n3cncn3)C2)c[nH]1` (stereo not given), the “Percent Effect” value was 7.683%.
The figure for `CNc1ncccc1CN1CCN(C(C)=O)CC(C(N)=O)C1` (stereo not given) is 106.9%.
The figure for `Cc1ccccc1C(=O)N1CCCn2cnc(CN3CCCC3=O)c2C1` is 104.2%.
Take `Cc1cc(CNc2ccnn2C)ccc1-n1cncn1`: the “Percent Effect” value is 1.687%.
Turning to `CC(C)Nc1nc2c(c(NC3CC3)n1)CCN(Cc1nccn1C)CC2.O=C(O)C(F)(F)F`, the “Percent Effect” value was 5.459%.
Regarding `Cc1noc(C)c1C(=O)N(C)C(C)c1cccnc1` (stereo not given), the “Percent Effect” value is given as 4.505%.
The figure for `O=C(CCn1nnc2ccccc2c1=O)N(CC1CCOC1)C1CC1` (stereo not given) is -7.506%; for `CCN(Cc1ccoc1)C(C(N)=O)c1ccc(Br)cc1` (stereo not given) it is 13.69%; for `Cc1ncc(C(=O)N2CCC(N3C[C@@H](C)O[C@@H](C)C3)CC2)c(=O)[nH]1` it is -16.5%.
As for `CC1(C)Cc2nc(C(C)(C)C)ncc2C(NC(=O)CN)C1` (stereo not given), the “Percent Effect” value turned out to be 108.4%.
To `COc1ccc(OC)c(CNCCc2cc(F)cc3c2OCOC3)c1` belongs 17.88%; to `Cn1nc(C(=O)NC2CCCC2)cc1NC(=O)C1CC1`, 3.278%.
`COC(=O)N1CCC(c2nnc(Cn3ccnc3)n2C)CC1`: the “Percent Effect” value is 110.5%.
The figure for `CCn1ncc2c1C(COCC1CC1)N(Cc1cnn(C)c1)CC2.O=C(O)C(F)(F)F.O=C(O)C(F)(F)F.O=C(O)C(F)(F)F` (stereo not given) is -14.36%; for `COc1ccccc1C(=O)N1CC(=O)N(C2CCCCC2)CC(O)C1` (stereo not given) it is 104.3%.
The figure for `COc1ccc(CNC(=O)NCC(O)(c2cccs2)C2CC2)cc1` (stereo not given) is 11.16%; for `CCN(CC)Cc1nc2c(o1)CN(C(=O)c1ccc3ncccc3c1)C2` it is -8.46%.
The figure for `C[C@@H]1CN(C2(C(=O)N3CCSCC3)Cc3ccccc3C2)C[C@H](C)O1` is 1.613%; for `O=C(N1CCCC1)N1CCC(c2nccn2Cc2cscn2)CC1` it is -4.277%; for `COCc1ncn2c1CN(C(=O)c1cnc3ccccc3c1)CC2` it is 79.69%.
On to `COc1cccc(N2CCN(C(=O)CCO)CC2=O)c1`, for which the “Percent Effect” value is given as 0.6756%.
The figure for `CC(=O)c1c(C)nn(CC(=O)N2Cc3cnc(CC(C)C)nc3C2)c1C` is -0.1145%.
For the compound `O=C(O)C(F)(F)F.O=C(O)C(F)(F)F.c1cnc(N2CC[C@@H](N3CCOCC3)[C@@H]2Cc2ccncc2)nc1`, the “Percent Effect” value is -7.245%.
For the compound `O=C(C[S+]([O-])Cc1csc(C2CCCC2)n1)Nc1ccccc1` (stereo not given), the “Percent Effect” value was determined as 0.09199%.
The figure for `CCNC(=O)C1CCN(c2nccc(C3CCCC3)n2)C1` (stereo not given) is -5.882%.
The figure for `CCCc1n[nH]c(C2CN(C(=O)c3ccc[nH]3)CCO2)n1` (stereo not given) is 125.3%; for `CN(C)[C@H]1C[C@@H](Cc2cc(-c3ccc(F)cc3)on2)C1(C)C` it is -8.527%.
To `Cl.O=C(c1ccoc1)N1CCC(NCc2ccccc2Cl)CC1` belongs -26.85%; to `CCCOC1CCCN(C(=O)c2[nH]nc(C)c2Br)C1` (stereo not given), -6.367%; to `CCC1(CNCc2ncc[nH]2)CCCC1`, -14.89%.
Take `CCC(C)N(Cc1cccnc1)C(=O)CCSC` (stereo not given): the “Percent Effect” value is -1.177%.
To `COc1ccc(CCNC(=O)NC2CCCC2)cc1OC` belongs 1.175%; to `O=C(O)c1c(Cl)ncn1-c1cccc2ccccc12`, 101.1%.
To `Cc1cccc(Nc2c(C#N)c(=O)n(C)c(=O)n2C)c1` belongs -3.383%.
To `CCC(=O)NC1CCCN(c2cncc(OCc3ccccc3)n2)C1` (stereo not given) belongs 109.7%; to `CCn1cc(NC(=O)C2CCN(Cc3noc(C(C)C)n3)CC2)cn1`, 3.174%; to `COCCN1CCC(CN(C)c2nc3c(s2)c(C)nn3C)CC1`, 20.85%.
Take `COCC(=O)N1CCC2(CCC(C(=O)N3CCCC3)O2)CC1` (stereo not given): the “Percent Effect” value is reported as -11.51%.
The figure for `CCNc1cc2c(nn1)CCN(C(=O)CCc1c(C)noc1Cl)C2` is 92.82%.
To `O=C(Cc1ccc(F)cc1)NCc1ccc(C(=O)O)o1` belongs -2.994%; to `CCn1ncc(S(=O)(=O)N2CCCC3(CC=CNC3=O)C2)c1C` (stereo not given), 120.2%.
Regarding `Cc1ccc(F)c(NS(=O)(=O)c2cc3c(c(C(=O)O)c2)OCCO3)c1`, the “Percent Effect” value was 118.3%.
To `CC(C)(C)CCS(=O)(=O)NCCc1csc(N2CCCC2)n1` belongs -17.7%.
To `O=C(Nc1ccc(CC(=O)N2CCSCC2)cc1)NC1CC1` belongs 1.128%; to `c1coc(-c2nc3c(c(N4CCCN5CCC[C@H]5C4)n2)CCNCC3)c1`, -2.635%.
To `CNCC(=O)Nc1ccc(-c2cnc(NCCS(C)(=O)=O)nc2)cc1` belongs 99.21%; to `Cc1nc2ncccn2c1C(=O)N1CCc2[nH]cnc2C1`, 16.62%.
Consider `CC(NC(=O)NCCc1cnn(C)c1)c1ccc(Cl)s1` (stereo not given), for which the “Percent Effect” value is reported as 7.772%.
The figure for `Cc1cnccc1NCCNC(=O)[C@H]1CNC[C@H](C(=O)N2CCCC2)C1` is 142%; for `CC(NC(=O)c1cccc(CCC(C)(C)O)c1)c1nnc(N)s1` (stereo not given) it is -8.452%.
Take `CN(C)C1CCN(C(=O)CCc2cc(Br)cs2)CC1`: the “Percent Effect” value is reported as 1.097%.
As for `CC(C)NC(=O)N1CC[C@@H](N(C)C)[C@@H]1Cc1ccncc1.O=C(O)C(F)(F)F.O=C(O)C(F)(F)F`, the “Percent Effect” value was -7.431%.
Take `CN(C)c1cc(CNC(=O)c2n[nH]c(=O)c3ccccc23)ccn1`: the “Percent Effect” value was determined as 128.9%.
To `Nc1nccc(N[C@H]2CN(CC(=O)NC3CCCCC3)C[C@@H]2C2CC2)n1` belongs -21.82%; to `CCc1nc(C)c([C@H]2CN(C)C[C@@H]2C(=O)Nc2ccc(OC)nc2)[nH]1`, 6.695%; to `CNc1nccc(-c2cn(C)nc2C)n1`, 5.366%.
With `Cc1cc(C)cc(-c2cc(C3CCOC3)c(C#N)c(N)n2)c1` (stereo not given), the “Percent Effect” value is on record as 8.915%.
The figure for `Cc1cc(C(=O)N2CCOC[C@H](Oc3cccnc3)C2)c(C(F)(F)F)o1` is 3.665%; for `COCCCN(C(=O)c1ccc(-n2ccnc2)cc1)C1CCN(C)CC1` it is -6.688%; for `CS(=O)(=O)NC1CCN(C(=O)c2[nH]c3ccc(Cl)cc3c2Cl)CC1` it is 24.08%.
Take `Cc1ccc(N2CC[C@H]3O[C@@H](C(=O)N4CCCO4)CC[C@H]32)nn1.O=C(O)C(F)(F)F`: the “Percent Effect” value was determined as 88.3%.
The figure for `O=C1CCCc2nccc(-c3ccccc3)c21` is -3.137%.
Turning to `CC(C)C[C@@H]1N[C@H](C(=O)NC(C)C)Cc2c[nH]c3cccc1c23`, the “Percent Effect” value was -15.72%.
To `Cc1ccc(CNC(=O)N2CCN(Cc3ccsc3)CC2)n1C` belongs 2.843%.
To `COCC(C)(C)NS(=O)(=O)C1CS(=O)(=O)c2ccccc21` (stereo not given) belongs 12.05%; to `CCC(Nc1ccc(Oc2cccc(C#N)c2)cc1)C(N)=O` (stereo not given), 18.43%; to `CSCCN1CCC(NC(=O)c2cccc(C3CCCNC3)c2)CC1` (stereo not given), 92.44%.
To `COC(=O)C(NC(=O)c1ccco1)c1cc(F)ccc1F` (stereo not given) belongs -3.431%.
Regarding `O=C1CCCc2cc(-c3csc(CCN4CCOC4=O)n3)ccc2N1`, the “Percent Effect” value is given as 2.984%.
The figure for `COc1ccccc1CN1C[C@@H](F)[C@@H](OCc2nc3ncccc3[nH]2)C1` is -5.339%; for `Cc1cnn(C2CCCN(C(=O)c3ccc(Cn4ccnc4)cc3)C2)c1` (stereo not given) it is 106.9%; for `CN(C)C(=O)COC1COC2(CCN(c3cnccn3)CC2)C1.O=C(O)C(F)(F)F` (stereo not given) it is 7.565%.
To `O=C(NCCn1cccc1)C1CCCOC1` (stereo not given) belongs 1.95%.
The figure for `CCn1cc2c(n1)CN(S(=O)(=O)c1cccnc1)CC2COC.O=C(O)C(F)(F)F` (stereo not given) is -12.46%.
As for `CN(CC1CCC1)C(=O)c1ccc(-c2nc(C3CC3)n[nH]2)cc1`, the “Percent Effect” value is 0.7414%.
